Compound activity (PubChem)
Shown are actives, neighbours in structure and some others; about 4.8% of the full set was active somewhere.
hcDAF12 agonist – activators of H. contortus DAF-12 nuclear receptor. HEK293 hcDAF-12 lit1-tk-luc reporter, luminescence; 0% DMSO, 100% Δ7-dafachronic acid. activation, % at 6.8 µM. AID 652067. actives 1.4% (n = 370,000);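 active = activation above the mean of all tested compounds plus 3 SD, cut at about 5.5% in these data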;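 also: 100% = response to 3 µM Δ7-dafachronic acid high control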
DAX1 inh-1 – DAX1 (NR0B1) inhibition, primary screen; HEK293T StAR-luciferase reporter, SF-1/DAX-1 repression relief; inhibition, % at 6.8 µM; actives 1.1% (n = 370,000);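 active = inhibition above the mean over all tested compounds plus 3 SD, cut at about 3.6% in these data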;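 also: 0% = DAX-1 cells with DMSO and 100% = cells lacking DAX-1 with DMSO; higher inhibition means more luminescence from relief of DAX-1 repression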
hgDAF12 agonist – activates the H. glycines DAF-12 receptor ligand-binding domain; HEK293 GAL4-hgDAF12 UAS-luciferase reporter, agonist luminescence; normalized to butyrate control; actives 1.8% (n = 370,000); activation, % at 6.8 µM; AID 687014;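 active = activation above a cutoff set at the mean of all screened compounds plus 3 SD, cut at about 10% in these data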;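 also: 0% = DMSO wells and 100% = sodium butyrate wells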
SMARCA2 activ – activators of SMARCA2 function. MG213 cells, MMTV-luciferase reporter, dexamethasone, overnight. activation, % at 9.1 µM. actives 1% (n = 370,000). AID 652017; in the data active = activation above about 7.8%;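 also: 0% = vehicle wells and 100% = reference activator wells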
DAX1 inh-2 – inhibitors of human orphan nuclear receptor DAX1 (NR0B1); inhibition, % at 6.75 µM; actives 0.99% (n = 340,000); HEK293 Gal4-DAX1 luciferase reporter, luminescence;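 active = inhibition above the mean over all tested compounds plus 3 SD, cut at about 4.2% in these data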;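 also: 0% = DAX1-transfected cells with DMSO and 100% = empty-vector control cells with DMSO; inhibition shows as a rise in luminescence from relieved DAX1 repression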
Target sequence (P51843 207-470 limits assumed): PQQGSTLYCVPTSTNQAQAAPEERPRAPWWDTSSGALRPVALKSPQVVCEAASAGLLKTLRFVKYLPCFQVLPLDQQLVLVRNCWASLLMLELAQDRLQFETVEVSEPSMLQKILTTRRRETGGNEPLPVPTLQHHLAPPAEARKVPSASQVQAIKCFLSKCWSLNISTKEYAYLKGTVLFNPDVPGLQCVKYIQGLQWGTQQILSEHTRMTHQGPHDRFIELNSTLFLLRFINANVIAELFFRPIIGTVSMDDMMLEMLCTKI
ssDAF12 agonist – S. stercoralis DAF-12 activation, primary screen; actives 1% (n = 370,000); activation, % at 6.8 µM; HEK293 ssDAF-12/GRIP1 lit1-tk-luc reporter, luminescence; % of 3 µM dafachronic acid response;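 active = activation above the mean over all tested compounds plus 3 SD, cut at about 0.9% in these data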;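 also: 0% = DMSO-only wells and 100% = 3 µM delta7-dafachronic acid wells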
DAX1 conf – NR0B1 (human) inhibition, confirmation. actives 87% (n = 2,400). inhibition, % at 6.8 µM. HEK293T StAR-promoter luciferase reporter, SF-1/DAX-1 repression. shares compounds with DAX1 inh-1;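 active = inhibition above the average of every tested compound plus 3 SD, cut at about 3.8% in these data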;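 also: 0% = DAX-1 cells with DMSO and 100% = no DAX-1 control cells with DMSO; active compounds raise luminescence by relieving repression of the StAR reporter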
SF1 mutant ctr – counter-screen for DAX1 inhibitors: nonselective inhibitors with SF-1 AF2 mutant; inhibition, % at 6.8 µM; AID 652136; HEK293 StAR-luciferase, luminescence; shares compounds with DAX1 inh-1; actives 78% (n = 2,400);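 active = inhibition above the mean of all tested compounds plus 3 SD, cut at about 3% in these data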;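 also: 0% = DAX-1 transfected cells with DMSO and 100% = cells without DAX-1 with DMSO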
LXR ag – counter-screen for hcDAF-12 agonists: agonists of human LXR-beta. HEK293 Gal4-LXR tk-luc reporter, luminescence, 24 h; normalized: DMSO 0%, positive control 100%. activation, % at 6.8 µM. AID 743027. shares compounds with hcDAF12 agonist. 3,400 tested, under 10 active;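 active = mean percent activation of the reporter above a cutoff set as the average over tested compounds plus their standard deviation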
hcDAF12 ag – confirmation of H. contortus DAF-12 agonists. HEK293 hcDAF-12 lit1-tk-luc reporter, luminescence; % of Δ7-dafachronic acid response. actives 61% (n = 3,400). shares compounds with hcDAF12 agonist. AID 743032. activation, % at 6.8 µM;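 active = mean activation across triplicate tests above the threshold derived from the earlier primary screen, cut at about 5.5% in these data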;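 also: 0% = DMSO only wells and 100% = 3 µM Δ7-dafachronic acid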
hgDAF12 ag – confirmation of H. glycines DAF-12 agonists; shares compounds with hgDAF12 agonist; HEK293 GAL4-hgDAF12 luciferase reporter, agonist mode; percent of butyrate response; activation, % at 6.8 µM; actives 80% (n = 3,300); AID 743050;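 active = mean activation over triplicate wells above the hit cutoff derived from the earlier primary screen, cut at about 11% in these data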;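 also: 0% = DMSO low control and 100% = 2 mM sodium butyrate high control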
LXR ag 2 – activates human LXR-beta, counter-screen for DAF-12 agonists; shares compounds with hgDAF12 agonist; HEK293 Gal4-LXR luciferase reporter, 24 h; activation, % at 6.8 µM; 3,300 tested, under 10 active; AID 743051;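 active = mean activation of the triplicate above a set limit carried over from the primary screen, none filed active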
Numbers without * were called inactive; . = not tested or not shown.

SMILES	hcDAF12 agonist	DAX1 inh-1	hgDAF12 agonist	SMARCA2 activ	DAX1 inh-2	ssDAF12 agonist	DAX1 conf	SF1 mutant ctr	LXR ag	hcDAF12 ag	hgDAF12 ag	LXR ag 2
O=C(Nc1nc2ccc(Cl)cc2s1)c1cccc(N2C(=O)CCC2=O)c1	5	5.0*	14*	1	1	0	7.6*	4.1*	.	.	10	0
Cc1ccccc1C(=O)Nc1nnc(-c2ccco2)s1	9.4*	5.2*	16*	0	-1	1.1*	9.0*	4.1*	1	8.2*	12*	1
O=C(NCc1ccccc1)C(c1ccccc1)n1c(C2CC2)nc2ccccc21 (configuration not stated)	2	6.1*	20*	4	.	1.9*	11*	5.2*	.	.	16*	1
CC(=O)NC(Cc1ccc2c(c1)OCO2)C(=O)N1CCCN(C(C)=O)CC1 (configuration not stated)	-3	0	-1	-8	.	-1	.	.	.	.	.	.
CCOC(=O)c1sc(-c2ccc(F)cc2)cc1N	0	3	9	7	0	-2	.	.	.	.	.	.
Nc1ccc(C(=O)Nc2nc3ccccc3s2)cc1	6.6*	5.3*	21*	2	-2	1.2*	5.6*	3.0*	2	8.7*	21*	1
Cc1nn(-c2ccccc2)c(C)c1/C=N/Nc1nc2ccccc2[nH]1	9.1*	6.4*	22*	6	1	1.8*	17*	8.5*	2	8.9*	17*	1
CC1CCN(C(=O)c2ccc3ccccc3c2)CC1	1	7.9*	14*	2	0	-1	6.8*	3.8*	.	.	15*	0
N/C(=N\OC(=O)Cc1ccc(Cl)cc1)c1ccccn1	3	0	9	5	1	-1	.	.	.	.	.	.
O=C(Nc1ccon1)c1cnc2sccn2c1=O	3	0	3	2	0	-1	.	.	.	.	.	.
CCCC[C@H](CCCc1ccc(F)cc1)CCC(=O)N(c1ccccc1)c1ccccc1	0	1	-2	1	.	-1	.	.	.	.	.	.
COc1cccc(N/C=C/C(=O)c2ccc(Cl)cc2)c1	7.1*	6.1*	20*	1	2	1	17*	6.6*	2	8.7*	22*	1
CCn1c(=O)[nH]n(C/C(C)=C\c2c[n+](Cc3ccc4c(c3)OCO4)c(N)[nH]2)c1=O	-2	.	-2	.	.	-2	.	.	.	.	.	.
CCN1CCN(c2ccc(S(=O)(=O)N3CCCCC3)cc2NC(=O)/C=C/c2ccc(F)cc2)CC1	0	-2	0	6	0	-1	.	.	.	.	.	.
O=C(/C=C/c1ccccc1)Nc1scc(-c2ccccc2)c1C(=O)O	4	5.1*	15*	2	3	0	8.9*	8.6*	.	.	11*	1
O=C(Nc1ccc(SC(F)F)cc1)C1=COCCO1	4	4.9*	15*	7	1	1	13*	6.8*	.	.	14*	1
CC(OC(=O)c1ccc2c(c1)OCCO2)C(=O)c1ccccc1 (configuration not stated)	7.3*	12*	14*	5	4.9*	1	11*	6.8*	2	7.8*	16*	1
Brc1ccc2nc(-c3c[nH]c4ccccc34)cn2c1	11*	8.8*	22*	6	6.2*	0	18*	8.5*	2	9.6*	21*	1
C=CCn1c(=O)c(C(=O)Nc2ccccc2C)c(O)c2ccccc21	5	1	4	2	0	1	.	.	.	.	.	.
NC(=O)c1ccsc1NC(=O)c1ccc(N2CCCC2=O)cc1	7.4*	6.7*	25*	4	-3	1.0*	14*	9.6*	1	6.9*	17*	1
COc1ccc(S[C@]2(C(=O)N3CCN(c4ncccn4)CC3)CC(=O)N(C(=O)Nc3ccc(C)c(Cl)c3)[C@@H]2c2ccc(OC)cc2)cc1	-1	0	1	-1	.	-1	.	.	.	.	.	.
COc1ccccc1C(=O)Nc1nnc(-c2ccco2)s1	15*	8.4*	19*	4	4.5*	2.0*	12*	9.0*	1	14*	21*	1
Clc1ccc2nc(CSc3nnc(-c4c[nH]c5ccccc45)o3)cn2c1	0	0	-1	-3	-1	-1	.	.	.	.	.	.
Cc1cc(C)cc(N(CC(=O)NC2CCC(C)CC2)S(=O)(=O)c2cccs2)c1 (configuration not stated)	0	0	6	-3	.	-1	.	.	.	.	.	.
CN(C(=O)CSc1nnc(-c2cccs2)n1N)c1ccccc1	0	0	-1	-3	0	-1	.	.	.	.	.	.
SMILES	hcDAF12 agonist	DAX1 inh-1	hgDAF12 agonist	SMARCA2 activ	DAX1 inh-2	ssDAF12 agonist	DAX1 conf	SF1 mutant ctr	LXR ag	hcDAF12 ag	hgDAF12 ag	LXR ag 2
Cn1c(N2CCN(S(=O)(=O)c3ccc(Cl)cc3)CC2)nc2ccccc21	1	1	-2	-4	0	-2	.	.	.	.	.	.
NNC(=O)c1cccc(COc2ccc3c(c2)CCC3)c1	5	4.9*	22*	5	-5	1	15*	5.1*	.	.	22*	1
CC(/C=N/Nc1nc2ccccc2[nH]1)=C\c1ccccc1	8.8*	6.9*	21*	7	2	1.5*	18*	7.0*	2	6.6*	23*	1
COc1ccc2ccccc2c1C=NNC(=O)CN1CCN(Cc2ccccc2)CC1	-1	-1	4	-5	.	-2	.	.	.	.	.	.
O=C(COc1ccc2c(c1)CCC2)NCc1ccccc1	-2	-1	-1	0	-1	-2	.	.	.	.	.	.
CCc1nnc(NC(=O)c2sc3nc4c(cc3c2N)CCCCC4)s1	6.7*	5.0*	16*	6	3	0	12*	7.8*	1	6.5*	14*	1
